We go through 40 molecules from PubChem BioAssay (EPA / NIEHS).

Records with an inconclusive call do not appear. The source made the active and inactive calls. The calls were made as follows: active = hit-call score of the fitted dose curve at least 0.9, where 1 is the maximum; inconclusive = response in the unintended direction; inactive = score below 0.9.

By AC50 is commonly meant the midpoint of the concentration-response curve, whichever way the signal moves.

Chain of Glucocorticoid receptor (Homo sapiens) (P04150 whole entry, looked up): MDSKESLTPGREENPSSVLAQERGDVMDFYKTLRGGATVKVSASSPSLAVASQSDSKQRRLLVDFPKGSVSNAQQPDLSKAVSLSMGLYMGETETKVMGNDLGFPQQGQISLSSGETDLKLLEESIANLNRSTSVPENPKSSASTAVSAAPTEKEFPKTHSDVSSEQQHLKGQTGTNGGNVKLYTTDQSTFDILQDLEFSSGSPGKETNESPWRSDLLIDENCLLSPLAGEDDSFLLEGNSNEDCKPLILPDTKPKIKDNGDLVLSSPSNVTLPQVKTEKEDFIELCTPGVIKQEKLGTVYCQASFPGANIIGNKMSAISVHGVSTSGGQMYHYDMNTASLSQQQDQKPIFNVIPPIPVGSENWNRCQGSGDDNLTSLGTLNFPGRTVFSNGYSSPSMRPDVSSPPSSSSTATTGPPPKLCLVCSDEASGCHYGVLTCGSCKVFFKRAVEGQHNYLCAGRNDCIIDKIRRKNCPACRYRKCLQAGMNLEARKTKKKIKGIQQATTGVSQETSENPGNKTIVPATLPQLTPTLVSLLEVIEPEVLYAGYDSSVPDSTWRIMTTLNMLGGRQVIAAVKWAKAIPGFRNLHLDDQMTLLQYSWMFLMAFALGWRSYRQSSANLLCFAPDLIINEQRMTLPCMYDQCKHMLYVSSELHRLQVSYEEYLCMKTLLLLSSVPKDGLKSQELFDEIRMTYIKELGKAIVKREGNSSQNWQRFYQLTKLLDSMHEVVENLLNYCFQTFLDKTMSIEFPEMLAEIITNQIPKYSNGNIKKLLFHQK

This assay has as its target Glucocorticoid receptor (Homo sapiens) (UniProt P04150). Kind of assay: ATG_GR_TRANS: Attagene TRANS-FACTORIAL HepG2 Assay for human Glucocorticoid Receptor (GR) (AID 2282978).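 Also: activators score as hits since higher reporter transcript over DMSO is fitted.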 Conditions: HepG2 Attagene TRANS GR reporter, mRNA transcription. Here is the method: ATG_TRANS is a cell-based, multiplexed-readout assay that uses HepG2, a human liver cell line, with measurements taken at 24 hours after chemical dosing in a 24-well plate.ATG_GR_TRANS is one of 30 assay component(s) measured or calculated from the ATG_TRANS assay. It is designed to make measurements of mRNA induction, a form of inducible reporter, as detected with fluorescence intensity signals by Reverse transcription polymerase chain reaction (RT-PCR) and Capillary electrophoresis technology.Data from the assay component ATG_GR_TRANS was analyzed into 1 assay endpoint. This assay endpoint, ATG_GR_TRANS, was analyzed in the positive analysis fitting direction relative to DMSO as the negative control and baseline of activity. Using a type of inducible reporter, measures of mRNA for gain-of-signal activity can be used to understand the reporter gene at the transcription factor-level as they relate to the gene NR3C1. Furthermore, this assay endpoint can be referred to as a primary readout, because this assay has produced multiple assay endpoints where this one serves a reporter gene function. To generalize the intended target to other relatable targets, this assay endpoint is annotated to the nuclear receptor intended target family, where the subfamily is steroidal.
Human liver HepG2 cells are transiently transfected with multiple reporter transcription units (MRTUs) in 6-well plates using FuGene 6 reagent (Roche; 3 ml FuGene/1 mg DNA). The MRTU constructs are regulated by a cis-regulating element (promoter). […] A major difference between the CIS and TRANS system is that in CIS activities of endogenous TFs are measured, whereas the TRANS assay evaluates changes in activities of exogenous, chimeric NR-Gal4 proteins. […] At the end of 24 hour incubation, total RNA was isolated using TriZol reagent (Invitrogen). The isolated RNA is then reverse-transcribed using oligo(dT) primer and Mo-MLV reverse transcriptase (Invitrogen) with DNAse I (Ambion) treatment for 30 min. The one-tenth of the produced cDNA was amplified by PCR using Taq DNA polymerase (Invitrogen) and two reporter sequence-specific primers. The PCR products were fluorescently labeled by primer extension with 6-arboxyfluorescein (6-FAM) 5'-labeled reporter sequence-specific primer (2 min at 95 C, 20 s at 68 C and 10 min at 72 C) and these products were digested with 5U of HpaI (New England Biolabs) for 2h at 37 C. The fragments were purified using Qiaquick PCR columns (Qiagen), analyzed on an ABI 3130xL genetic analyzer (Applied Biosystems) with peak positions identified by using a set of X-rhodamine (ROX)-labeled MapMarker1000 molecular weight standards (BioVentures). The raw capillary electrophoresis data was processed using Attagraph software (Attagene).
`CCO[Si](OCC)(OCC)c1ccccc1`: the outcome was inactive.
On the same count and under the same terms, in the case of `O=C1NC(=O)[C@@H]2CC=CC[C@H]12` it was “inactive”.
Same read-out and setting: in the case of `CCCc1c(OCCCCc2nn[nH]n2)ccc(C(C)=O)c1O` it was “inactive”.
As for `CCCCCCCCCCCCCCCCCC[N+](C)(C)C`, the AC50 was 11.8 µM (active).
On to `CCOC(=O)CC(=O)OCC`, for which the call was inactive.
As for `COC(=O)CCSCCC(=O)OC`, the outcome was inactive.
Still for that read-out and setting: in the case of `COC(=O)/C=C\C(=O)OC` it was “inactive”.
`CCO[Si](CCCN)(OCC)OCC`: the molecule was classed as inactive.
For the molecule `CCCCCCCCCC/C=C/C1CC(=O)OC1=O` (stereo not given), the molecule was classed as inactive.
As to `O=C(c1ccccc1)c1ccccc1O`, the call was inactive.
With `CCC(C)=NO`, the result was inactive.
As for `CCCCCCOC(=O)CCCCCCCC(=O)OCCCCCC`, the call was inactive.
As for `CC(C)CC(=O)O`, the result was inactive.
On the same count and under the same terms, as for `Clc1ccc(Sc2cc(Cl)c(Cl)cc2Cl)cc1`, the entry is “inactive”; as for `O=C(O)/C=C\C(=O)O`, “inactive”.
For `NC(N)=Nc1nc(CSCCC(N)=NS(N)(=O)=O)cs1`, the call was inactive.
On to `CC(=O)Nc1c(I)c(NC(C)=O)c(I)c(C(=O)O)c1I`, for which the molecule was classed as inactive.
The same measure, in the same setting: as for `c1ccc(CNc2ncnc3nc[nH]c23)cc1`, the entry is “inactive”.
Consider `OCCc1ccccn1`, for which the call was inactive.
Take `CC1(C)S[C@@H]2[C@H](NC(=O)[C@H](N)c3ccccc3)C(=O)N2[C@H]1C(=O)O`: the outcome was inactive.
On the same count and under the same terms, in the case of `CC/C=C\CCO` it was “inactive”; in that of `CC(C)n1c(/C=C/[C@@H](O)C[C@@H](O)CC(=O)O)c(-c2ccc(F)cc2)c2ccccc21`, “inactive”.
Take `CC(C)(C)NC(=O)[C@@H]1CN(Cc2cccnc2)CCN1C[C@@H](O)C[C@@H](Cc1ccccc1)C(=O)N[C@H]1c2ccccc2C[C@H]1O`: the AC50 was 13.4 µM (active).
As to `C=C(C)C(=O)OCCCCCC`, the molecule was classed as inactive.
Consider `NCc1ccccc1`, for which the outcome was inactive.
On to `CCOC(=O)c1ccccc1`, for which the AC50 was 27.9 µM (active).
As for `CCCCCCCC#N`, the molecule was classed as inactive.
On the same count and under the same terms, in the case of `CCCCCCC1CCCC(=O)O1` (stereo not given) it was “inactive”.
Turning to `CCCCNC(N)=O`, the call was inactive.
Regarding `CC=CC(=O)O`, the call was inactive.
`Sc1nc2ccccc2s1`: the molecule was classed as inactive.
In the case of `Cc1cc(-n2nc3ccc(Cl)cc3n2)c(O)c(C(C)(C)C)c1`, the result was inactive.
On to `O=C(O)Cc1c[nH]c2ccccc12`, for which the outcome was inactive.
As for `CCC(=O)OCc1ccc(OC)cc1`, the molecule was classed as inactive.
For `O=C1CCCCCCCCCCCCCC1`, the result was inactive.
Take `NC(=O)c1ccc([N+](=O)[O-])cc1Cl`: the molecule was classed as inactive.
Consider `CCCCC(CC)COC(=O)CS` (stereo not given), for which the molecule was classed as inactive.
For the molecule `C=CC(C)(CCC=C(C)C)OC(=O)c1ccccc1` (stereo not given), the molecule was called inactive.
As for `COc1ccc2ccccc2c1`, the outcome was inactive.
For the molecule `O=C(C1CCCCC1)N1CC(=O)N2CCc3ccccc3C2C1` (stereo not given), the molecule was called inactive.
